A selection: hits, their analogues and other compounds. The true share with any hit is near 5.4%.
ALR inh = inhibitors of human ALR sulfhydryl oxidase, primary screen, biochemical, H2O2 detection, HRP-luminol luminescence, single point | FAD-linked sulfhydryl oxidase ALR (Homo sapiens), P55789 | purified ALR, DTT oxidation | inhibition, % (concentration not given with the values) | 290,000 tested, 3.8% active | AID 485317, 2010;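 active means mean replicate inhibition above about 79%, with every replicate also reaching it, limit read from the data; inconclusive means only one of the two criteria met; inactive means mean below limit and not every replicate reaching it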
Target sequence (P55789 whole entry, looked up): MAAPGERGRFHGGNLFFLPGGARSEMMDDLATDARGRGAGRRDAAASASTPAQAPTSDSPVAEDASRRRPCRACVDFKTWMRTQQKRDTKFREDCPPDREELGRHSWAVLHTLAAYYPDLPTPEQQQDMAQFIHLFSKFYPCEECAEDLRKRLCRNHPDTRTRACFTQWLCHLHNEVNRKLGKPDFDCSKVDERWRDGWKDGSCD
Calb FLC = C. albicans growth inhibition with fluconazole, primary screen, CaCi-2 strain, Alamar Blue fluorescence | AID 1979, 2009 | C. albicans CaCi-2 (fluconazole-resistant clinical isolate) + fluconazole, 48 h | growth inhibition, % (test concentration not listed) | 300,000 tested, 0.57% active;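 active means growth inhibition above about 58% in most replicates, limit read from the data, passing the limit was not always enough; inconclusive means exactly half the replicates above a set limit; inactive means most replicates below a set limit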;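 further: all wells also contain fluconazole at 8 µg/ml as a sub-toxic cotreatment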
PP1 inh = PP1-alpha phosphatase inhibitors, primary screen, counter-screen for PP5 inhibitor project, biochemical, fluorescence, OMFP substrate, single point; Serine/threonine-protein phosphatase PP1-alpha catalytic subunit (Homo sapiens), P62136; inhibition, % at 6.7 µM; AID 2235, 2010; purified PP1alpha; 320,000 tested, 0.9% active;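 active means inhibition above the mean inhibition of all tested compounds plus 3 SD, computed separately for each screening campaign, cut at about 15% in these data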
Target sequence (P62136 whole entry, looked up): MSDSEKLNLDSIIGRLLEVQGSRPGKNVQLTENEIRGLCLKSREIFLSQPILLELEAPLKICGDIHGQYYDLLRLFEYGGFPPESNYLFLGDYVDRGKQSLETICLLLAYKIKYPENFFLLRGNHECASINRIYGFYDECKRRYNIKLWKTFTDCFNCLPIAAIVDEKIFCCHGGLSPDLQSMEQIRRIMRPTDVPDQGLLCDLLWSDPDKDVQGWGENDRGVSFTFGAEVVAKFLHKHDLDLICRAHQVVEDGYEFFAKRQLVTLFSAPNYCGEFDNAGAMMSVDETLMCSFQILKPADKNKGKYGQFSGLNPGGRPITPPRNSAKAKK
PP5 inh = PP5 phosphatase inhibitors, primary screen, biochemical, fluorescence. 320,000 tested, 0.18% active. purified PP5c, OMFP substrate fluorescence. AID 1987, 2009. Serine/threonine-protein phosphatase 5 (Homo sapiens), P53041. inhibition, % at 6.7 µM;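 active means inhibition above the campaign's mean inhibition across all tested compounds plus 3 SD, cut at about 9.5% in these data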
CSC inhib = cancer stem cell viability inhibitors, primary screen, luminescence | 300,000 tested, 1.1% active | inhibition, % at 7.5 µM | AID 2717, 2010 | cancer stem cell-like cells viability; in the data active means inhibition above about 75%; inconclusive means no clear call, values can overlap the other calls; tested in HMLE shEcad cells
PP1 confirm = PP1 phosphatase inhibitors, confirmation, biochemical, fluorescence, OMFP substrate, triplicate. shares compounds with PP1 inh. purified PP1alpha. inhibition, % at 6.7 µM. 1,900 tested, 52% active;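 active means mean PP1 inhibition above a set limit taken from the earlier primary screen, cut at about 15% in these data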
PP5 inh counter = PP5 phosphatase inhibition by PP1 hits, confirmation, counter-screen for PP1 inhibitor project, biochemical, fluorescence, triplicate; purified PP5c, OMFP fluorescence; shares compounds with PP1 inh; inhibition, % at 6.7 µM; 1,900 tested, 4% active;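 active means mean PP5 inhibition over triplicate wells above about 9.5% taken from the earlier PP1 screen, limit read from the data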
Hits are given with their value; n = inactive; u = inconclusive; x = not tested or not shown.

SMILES	ALR inh	Calb FLC	PP1 inh	PP5 inh	CSC inhib	PP1 confirm	PP5 inh counter
Cc1ccc(S(=O)(=O)c2cc3c(=O)n4ccccc4nc3n(Cc3ccco3)c2=N)cc1	n	n	21	n	n	n	n
Cc1nn(C)cc1-c1cc(C(=O)O)c2ccccc2n1	x	n	n	n	n	x	x
CCc1ccc(N=C2NC(=O)/C(=C/c3cc(Br)c(OCC(=O)O)c(OC)c3)S2)cc1	97.7	n	30.3	n	n	21.1	n
CCNc1nc(N)nc(Oc2ccc(OCCOc3ccc(Cl)cc3Cl)nn2)n1	n	n	n	n	n	x	x
CCCCCCSc1cc(-c2nc3ccc(C)cn3c2NCc2ccccc2)ccc1OC	n	n	21	n	n	n	n
Cc1ccc(S(=O)(=O)N2[C@@H](c3cccc(Cl)c3)C(C(=O)O)=CC[C@H]2c2ccc(C(C)C)cc2)cc1	n	x	29	n	n	21	n
COc1cccc(CNC(=O)CCC2CCCN(C(=O)CCn3cncn3)C2)c1 (stereo not drawn)	x	n	n	n	n	x	x
COc1ccc(Cc2nnc(SCC(=O)Nc3ccc(C)cc3)n(N)c2=O)cc1	n	n	n	n	n	x	x
COc1ccc(CNC(=O)C(c2cccc(C)c2)N(C(=O)c2csnn2)C2CC2)cc1 (stereo not drawn)	n	n	n	n	n	x	x
O=C(N/N=C/c1ccccc1)NC1CCCCC1	n	n	n	n	n	x	x
CCOC(=O)NCc1ccc(CNC(=O)OCC)cc1	n	n	n	n	x	x	x
Fc1ccccc1-n1c(-c2ccc3ccccc3n2)n[nH]c1=S	x	n	n	n	n	x	x
CCn1cc(CN2CCC(C(=O)Nc3ccc(Oc4cccnc4)cc3)CC2)c(C)n1	n	n	n	n	n	x	x
CC(C)C(=O)c1cn(CC(=O)NCC2CCCO2)c2ccccc12 (stereo not drawn)	x	n	n	n	n	x	x
CCC(=O)Nc1cccc(NC(=S)NC(=O)c2ccc(C)cc2)c1	x	n	n	n	n	x	x
CC1CC(C)(C)NC(=S)N1CCC(=O)N1CCN(c2ccccc2)CC1 (stereo not drawn)	u	n	n	n	n	x	x
Cc1ccc(NC(=O)CCCC(=O)O)c(Br)c1	n	x	n	n	n	x	x
Cc1cc(OCC(=O)Nc2ccc(N3CCCC3)cc2)cc(C)c1Cl	n	n	17.7	n	n	n	n
c1ccc(-c2ccc(OCCOCCn3cncn3)cc2)cc1	n	n	n	n	n	x	x
CN(C)S(=O)(=O)c1ccc(Cl)c(NC(=O)CN2CCNC(=O)C2)c1	n	n	n	n	n	x	x
NC(=O)CC(NC(=O)c1ccc(Br)cc1)c1ccc(N2CCC(Cc3ccccc3)CC2)c([N+](=O)[O-])c1 (stereo not drawn)	n	n	20	n	n	n	n
O=C(C1=C(O)C(=O)N(c2nc3ccc(Cl)cc3s2)C1c1ccco1)c1ccco1 (stereo not drawn)	n	x	19	n	x	25	n
Nc1ccc([N+](=O)[O-])cc1C(=O)NNC(=O)c1ccco1	n	n	n	n	n	x	x
COc1cccc(/C=N/NC(=O)c2ccc(-c3ccccc3)cc2)c1O	n	n	22	n	u	25	n
CC1=NN(c2ccccc2)C(=O)/C1=C/c1c(O)n(-c2ccc(F)c(Cl)c2)[nH]c1=O	n	n	18	10	103	n	n
SMILES	ALR inh	Calb FLC	PP1 inh	PP5 inh	CSC inhib	PP1 confirm	PP5 inh counter
CC1CCN(C(=S)Nc2ccc(F)cc2)CC1	n	n	n	n	x	x	x
C#CCOCCOCCOCCNc1nc(N2CCN(C(=O)C(Cc3ccc(O)cc3)n3cc(C(N)CC(C)C)nn3)CC2)nc(N2CCN(C(=O)C(Cc3cc4ccccc4[nH]3)n3cc(C(N)C(C)CC)nn3)CC2)n1 (stereo not drawn)	n	n	20	n	n	n	n
CN(C)CCn1c2c(c(SCC(=O)Nc3cccc4ccccc34)nc1=O)CCCC2	n	n	n	n	n	x	x
NC(=O)CC(NC(=O)Cc1ccc(Br)cc1)c1ccc(N2CCN(c3ccc(F)cc3)CC2)c([N+](=O)[O-])c1 (stereo not drawn)	n	n	18	n	n	n	n
CCOC(=O)Cc1cc(=O)n(-c2nc3ccccc3s2)[nH]1	98	n	44	n	n	n	n
Cn1c(CCN2CCCC2)nc2cc(NS(=O)(=O)c3ccc(Cl)cc3)ccc21	n	n	n	n	n	x	x
C#CCOCCOCCOCCNc1nc(N2CCN(C(=O)[C@H](Cc3ccc(O)cc3)n3cc([C@@H](N)C(C)CC)nn3)CC2)nc(N2CCN(C(=O)[C@H](Cc3cc4ccccc4[nH]3)n3cc([C@@H](N)Cc4ccc(O)cc4)nn3)CC2)n1 (stereo partly drawn)	n	n	22	n	n	n	n
COc1cc(CN(C2CCCCC2)S(=O)(=O)c2ccc(S(=O)(=O)N(C)C3CCCCC3)cc2)cc(OC)c1OC	x	n	19	n	n	n	n
CCOC(=O)c1cc(-c2ccccc2)sc1NC(=O)C(C)N1C(=O)NC(C)(c2ccc(Cl)cc2)C1=O (stereo not drawn)	n	n	22	n	n	n	n
COc1ccc(/C=C/c2nnc(NC(=O)COc3ccc(C)cc3)s2)cc1	n	n	18	n	x	n	n
Cc1ccc(OCCC(=O)N(Cc2ccccc2)c2c(N)n(Cc3ccccc3)c(=O)[nH]c2=O)cc1	x	n	n	n	x	x	x
Cc1cc(C(F)(F)F)nn1CC(=O)NCc1ccco1	n	n	18	n	n	n	n
Oc1ccc(/C=N/N2CCCCC2)c(O)c1O	n	n	n	n	n	x	x
c1ccc(N2CCN(c3nc(-c4ccccn4)nc4ccccc34)CC2)cc1	n	n	63.8	n	n	45.5	n
COc1cc(C2c3c(c(C)c(C)oc3=O)Oc3c(C)c(C)oc(=O)c32)ccc1OS(=O)(=O)c1ccc(C)cc1	n	x	21.3	n	n	26.0	n
Cc1cc(SCC(=O)N/N=C/c2ccc(O)c(O)c2O)c(C)cc1Br	95	107	35	n	n	33	n
O=C1C=C(c2cccnc2)CCC1	n	n	n	n	n	x	x
Cc1cc(C)c2c(=O)c(/C=C3\NC(=S)NC3=O)coc2c1	n	n	n	n	n	x	x

Source: PubChem BioAssay
